Data taken from PubChem BioAssay (NCI).
Compounds without any hit were thinned out: in the full panel of roughly 79,000, 15% have a hit. Activity calls are given as the source filed them. No stated cut-off is given here; in the data, active means growth inhibition above about 70%; inactive means the rest.

Key:
[1] = NCI Yeast Anticancer Drug Screen. Data for the rad52 strain (AID 147);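 further: 0% = growth of vehicle-treated control cultures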; conditions: S. cerevisiae rad52 mutant growth inhibition, stronger effect = higher value
How it was run: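 Compounds are applied to a genetically defined yeast strain lacking normal DNA damage repair, and inhibition of growth is expressed relative to cultures given vehicle only.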

[2] = NCI Yeast Anticancer Drug Screen. Data for the wt1 strain (AID 149);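 further: 0% = growth of vehicle-treated wt1 cultures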; conditions: S. cerevisiae wt1 strain (SPY 50644) growth inhibition, stronger effect = higher value
How it was run: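 The wt1 strain was treated with compounds, and growth was compared with vehicle-treated cultures to give inhibition.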

[3] = NCI Yeast Anticancer Drug Screen. Data for the rad50EPP+ strain (AID 151);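 further: 0% = growth of vehicle-treated control cultures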; conditions: S. cerevisiae rad50 mutant strain, stronger effect = higher value
How it was run: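 Compounds were applied to the rad50EPP+ yeast strain, which bears a defined DNA repair alteration, and growth inhibition was determined relative to vehicle-treated cultures.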

[4] = NCI Yeast Anticancer Drug Screen. Data for the mgt1 strain (AID 153); conditions: S. cerevisiae mgt1 mutant growth inhibition, stronger effect = higher value
How it was run: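 Strain: mgt1 yeast, one of a set carrying defined DNA damage repair or cell cycle control alterations. Compound-treated growth compared with vehicle.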

[5] = NCI Yeast Anticancer Drug Screen. Data for the rad50 strain (AID 155);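 further: 0% = growth of vehicle-only cultures of the same strain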; conditions: S. cerevisiae rad50 strain growth inhibition, stronger effect = higher value
How it was run: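 Cells are treated with compound, grown, and their growth is then scored against vehicle-only cultures of the same repair-deficient yeast strain.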

[6] = NCI Yeast Anticancer Drug Screen. Data for the mec2-1 strain (AID 157); conditions: S. cerevisiae mec2-1 strain, stronger effect = higher value
How it was run: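 Strain: mec2-1 (DNA repair/cell cycle alteration). Compound exposure, then growth measured; inhibition expressed relative to vehicle.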

[7] = NCI Yeast Anticancer Drug Screen. Data for the rad14 strain (AID 159);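 further: 0% = growth of vehicle-treated control cultures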; conditions: S. cerevisiae rad14 strain growth inhibition, stronger effect = higher value
How it was run: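 Readout: yeast growth inhibition, referenced to vehicle-only cultures. Strain bears a defined alteration in DNA damage repair.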

[8] = NCI Yeast Anticancer Drug Screen. Data for the sgs1 mgt1 strain (AID 161);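 further: 0% = growth of cultures given vehicle only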; conditions: S. cerevisiae sgs1 mgt1 strain, stronger effect = higher value
How it was run: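 Mutant yeast exposed to compound; growth scored against vehicle-only wells.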

[9] = NCI Yeast Anticancer Drug Screen. Data for the cln2 rad14 strain (AID 165);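 further: 0% = growth equal to vehicle treated cultures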; conditions: S. cerevisiae cln2 rad14 strain, stronger effect = higher value
How it was run: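 Compounds are applied to the cln2 rad14 yeast strain, and growth is then compared with that of vehicle-treated cultures to give inhibition.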

[10] = NCI Yeast Anticancer Drug Screen. Data for the bub3 strain (AID 167); conditions: S. cerevisiae bub3 mutant strain, stronger effect = higher value
How it was run: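 Part of a panel of yeast mutants defective in DNA damage repair or cell cycle regulation. Each strain is grown with compound, and inhibition is calculated relative to solvent-treated cultures.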

[11] = NCI Yeast Anticancer Drug Screen. Data for the wt2 strain (AID 169);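 further: 0% = growth of vehicle-treated yeast cultures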; conditions: S. cerevisiae wt2 strain growth inhibition, stronger effect = higher value
How it was run: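 This strain belongs to a panel of yeast strains with defined genetic alterations in DNA damage repair or cell cycle control. Compounds are applied, and growth inhibition is measured against vehicle-treated cultures.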

[12] = NCI Yeast Anticancer Drug Screen. Data for the mlh1 strain (AID 171);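 further: 0% = growth of vehicle-treated control cultures of the same strain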; conditions: S. cerevisiae mlh1 strain growth inhibition, stronger effect = higher value
How it was run: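 Growth of the mutant yeast strain after compound exposure, expressed as inhibition relative to vehicle-only controls.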

[13] = NCI Yeast Anticancer Drug Screen. Data for the sgs1 strain (AID 173);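 further: 0% = growth of vehicle-only control cultures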; conditions: S. cerevisiae sgs1 mutant, stronger effect = higher value
How it was run: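 Growth of a yeast strain bearing a defined genetic alteration is measured after compound treatment. Inhibition is expressed relative to vehicle-only controls.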

[14] = NCI Yeast Anticancer Drug Screen. Data for the mlh1 rad18 strain (AID 175); conditions: S. cerevisiae mlh1 rad18 strain growth inhibition, stronger effect = higher value
How it was run: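 Read-out is yeast growth inhibition, calculated against vehicle-only controls. The compound was applied to a strain engineered with DNA damage repair alterations.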

[15] = NCI Yeast Anticancer Drug Screen. Data for the rad18 strain (AID 177); conditions: S. cerevisiae rad18 mutant growth inhibition, stronger effect = higher value
How it was run: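 Growth of the mutant yeast strain after compound exposure, normalised to vehicle-only cultures.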

[16] = NCI Yeast Anticancer Drug Screen. Data for the CLN2oe strain (AID 163);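 further: 0% = growth of vehicle-only control cultures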; conditions: S. cerevisiae CLN2oe strain, stronger effect = higher value
How it was run: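 Growth of a genetically modified yeast strain is measured after compound exposure and compared with cultures given vehicle alone.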

[17] = at 5.0 µM (retest, dose inferred, filed as 0.5)
[18] = at 50.0 µM (retest, dose inferred, filed as 5.0)

Measured: growth inhibition

COc1ccc2nc3c([N+](=O)[O-])ccc(NCCN(C)C)c3c(NCCN(C)C)c2c1
inactive: [1]; at 1.2 µM 15% | [1]; at 3.7 µM 10% | [1]; at 11.0 µM 26% | [1]; at 33.0 µM 28% | [1]; at 100.0 µM 23% | [2]; at 1.2 µM -3% | [2]; at 3.7 µM -3% | [2]; at 11.0 µM -3% | [2]; at 33.0 µM -2% | [2]; at 100.0 µM 0% | [3]; at 1.2 µM 0% | [3]; at 3.7 µM 3% | [3]; at 11.0 µM 1% | [3]; at 33.0 µM 5% | [3]; at 100.0 µM 14% | [4]; at 1.2 µM 0% | [4]; at 3.7 µM 2% | [4]; at 11.0 µM 1% | [4]; at 33.0 µM 1% | [4]; at 100.0 µM 2% | [5]; at 1.2 µM -1% | [5]; at 3.7 µM 0% | [5]; [17] 16% | [5]; at 11.0 µM 0% | [5]; at 33.0 µM 2% | [5]; [18] 33% | [5]; at 50.0 µM 26.9% | [5]; at 100.0 µM 12% | [6]; at 1.2 µM -1% | [6]; at 3.7 µM -4% | [6]; [17] 15% | [6]; at 11.0 µM -5% | [6]; at 33.0 µM 0% | [6]; [18] 17% | [6]; at 50.0 µM 35% | [6]; at 100.0 µM 3% | [7]; at 1.2 µM -2% | [7]; at 3.7 µM -3% | [7]; at 11.0 µM -3% | [7]; at 33.0 µM -4% | [7]; at 100.0 µM 1% | [8]; [17] -2% | [8]; [18] 14% | [8]; at 50.0 µM 3.95% | [9]; [17] 29% | [9]; [18] 61% | [9]; at 50.0 µM 62.4% | [10]; at 1.2 µM -3% | [10]; at 3.7 µM -7% | [10]; [17] 14% | [10]; at 11.0 µM 1% | [10]; at 33.0 µM -3% | [10]; [18] -1% | [10]; at 50.0 µM 20.4% | [10]; at 100.0 µM -3% | [11]; at 1.2 µM -3% | [11]; at 3.7 µM 0% | [11]; at 11.0 µM -1% | [11]; at 33.0 µM -1% | [11]; at 100.0 µM -2% | [12]; at 1.2 µM -1% | [12]; at 3.7 µM -2% | [12]; at 11.0 µM -1% | [12]; at 33.0 µM -1% | [12]; at 100.0 µM 1% | [13]; at 1.2 µM 3% | [13]; at 3.7 µM 6% | [13]; at 11.0 µM 2% | [13]; at 33.0 µM 2% | [13]; at 100.0 µM 2% | [14]; [17] -7% | [14]; [18] 24% | [14]; at 50.0 µM -21.4% | [15]; at 1.2 µM 6% | [15]; at 3.7 µM 6% | [15]; at 11.0 µM 7% | [15]; at 33.0 µM 1% | [15]; at 100.0 µM -6%

N#Cc1ccc(C2NN=CC23C(=O)c2ccccc2OC3c2ccccc2)cc1 (stereo unspecified)
inactive: [1]; at 1.2 µM 2% | [1]; at 3.7 µM 5% | [1]; at 11.0 µM 4% | [1]; at 33.0 µM 3% | [1]; at 100.0 µM 5% | [2]; at 1.2 µM 0% | [2]; at 3.7 µM 0% | [2]; at 11.0 µM -1% | [2]; at 33.0 µM -2% | [2]; at 100.0 µM 2% | [3]; at 1.2 µM -2% | [3]; at 3.7 µM 0% | [3]; at 11.0 µM -1% | [3]; at 33.0 µM -3% | [3]; at 100.0 µM 3% | [4]; at 1.2 µM -4% | [4]; at 3.7 µM -2% | [4]; at 11.0 µM 5% | [4]; at 33.0 µM -3% | [4]; at 100.0 µM 2% | [5]; at 1.2 µM 2% | [5]; at 3.7 µM 4% | [5]; [17] 10% | [5]; at 11.0 µM -6% | [5]; at 33.0 µM 5% | [5]; [18] 66% | [5]; at 100.0 µM 3% | [6]; at 1.2 µM 2% | [6]; at 3.7 µM -2% | [6]; [17] -19% | [6]; at 11.0 µM -3% | [6]; at 33.0 µM -4% | [6]; at 100.0 µM 1% | [7]; at 1.2 µM 0% | [7]; at 3.7 µM 1% | [7]; at 11.0 µM 5% | [7]; at 33.0 µM 3% | [7]; at 100.0 µM 3% | [8]; [17] -22% | [16]; at 1.2 µM -2% | [16]; at 3.7 µM 2% | [16]; at 11.0 µM 5% | [16]; at 33.0 µM -1% | [16]; at 100.0 µM 5% | [9]; [17] -16% | [9]; [18] 38% | [9]; at 50.0 µM 61% | [10]; at 1.2 µM -7% | [10]; at 3.7 µM 0% | [10]; [17] -28% | [10]; at 11.0 µM 7% | [10]; at 33.0 µM -2% | [10]; [18] 16% | [10]; at 50.0 µM 64% | [10]; at 100.0 µM 0% | [12]; at 1.2 µM 0% | [12]; at 3.7 µM -5% | [12]; at 11.0 µM 0% | [12]; at 33.0 µM -2% | [12]; at 100.0 µM 4% | [13]; at 1.2 µM 0% | [13]; at 3.7 µM -4% | [13]; at 11.0 µM -3% | [13]; at 33.0 µM -3% | [13]; at 100.0 µM -1% | [14]; [17] -14% | [14]; [18] 60% | [14]; at 50.0 µM 56.4% | [15]; at 1.2 µM -3% | [15]; at 3.7 µM -4% | [15]; at 11.0 µM -3% | [15]; at 33.0 µM -16% | [15]; at 100.0 µM -1%
active: [5]; at 50.0 µM 73.3% | [6]; [18] 85% | [6]; at 50.0 µM 77% | [8]; [18] 93% | [8]; at 50.0 µM 77.5%

COc1cc(/C=C2\CCc3ccccc3C2=O)cc(OC)c1OC
active: [1]; at 100.0 µM 70% | [2]; at 100.0 µM 76% | [4]; at 100.0 µM 73% | [5]; at 100.0 µM 72%
inactive: [1]; at 1.2 µM 3% | [1]; at 3.7 µM -3% | [1]; at 11.0 µM 3% | [1]; at 33.0 µM 18% | [2]; at 1.2 µM 9% | [2]; at 3.7 µM 3% | [2]; at 11.0 µM -2% | [2]; at 33.0 µM 11% | [3]; at 1.2 µM 1% | [3]; at 3.7 µM 2% | [3]; at 11.0 µM 17% | [3]; at 33.0 µM 30% | [3]; at 100.0 µM 40% | [4]; at 1.2 µM -9% | [4]; at 3.7 µM -14% | [4]; at 11.0 µM -45% | [4]; at 33.0 µM 6% | [5]; at 1.2 µM 6% | [5]; at 3.7 µM -3% | [5]; [17] 15% | [5]; at 11.0 µM -17% | [5]; at 33.0 µM 26% | [5]; [18] 6% | [5]; at 50.0 µM 44.1% | [6]; at 1.2 µM -17% | [6]; at 3.7 µM 10%
